Measured values reported in PubChem BioAssay (NCI).
This is part of a sample that, as a whole, favours compounds with a hit. Of some 83,000 tested, about 20% had one in any assay.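 Single-dose data. Exposure time 48 hours. Values below 10 considered active.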 Unmarked numbers belong to inactive results. Active and inactive are the calls of the source.

Key:
Test in all cases: NCI-60 one-dose screen, 48 h (100 = growth as untreated, 0 = no growth, -100 = all killed)
Settings in all cases: 10 µM unless noted
NCI-H23 lung = tested on: NCI-H23 lung
NCI-H226 lung = tested on: NCI-H226 lung
NCI-H322M lung = tested on: NCI-H322M lung
HOP-62 NSCLC = tested on: HOP-62 NSCLC
NCI-H460 lung = tested on: NCI-H460 lung
HOP-92 NSCLC = tested on: HOP-92 NSCLC
NCI-H522 lung = tested on: NCI-H522 lung
A549/ATCC NSCLC = tested on: A549/ATCC NSCLC
786-0 renal = tested on: 786-0 renal
COLO 205 colon = tested on: COLO 205 colon
DU-145 prostate = tested on: DU-145 prostate
K-562 leukemia = tested on: K-562 leukemia
MALME-3M melanoma = tested on: MALME-3M melanoma
MDA-MB-231 breast = tested on: MDA-MB-231 breast
RXF 393 renal = tested on: RXF 393 renal
SF-268 CNS = tested on: SF-268 CNS
SF-295 CNS = tested on: SF-295 CNS
SF-539 CNS = tested on: SF-539 CNS
UACC-257 melanoma = tested on: UACC-257 melanoma
M14 melanoma = tested on: M14 melanoma

Structure (SMILES) | growth (NCI-H23 lung) | growth (NCI-H226 lung) | growth (NCI-H322M lung) | growth (HOP-62 NSCLC) | growth (NCI-H460 lung) | growth (HOP-92 NSCLC) | growth (NCI-H522 lung) | growth (A549/ATCC NSCLC) | growth (786-0 renal) [%] | growth (COLO 205 colon) | growth (DU-145 prostate) | growth (K-562 leukemia) | growth (MALME-3M melanoma) | growth (MDA-MB-231 breast) [%] | growth (RXF 393 renal) | growth (SF-268 CNS) [%] | growth (SF-295 CNS) | growth (SF-539 CNS) | growth (UACC-257 melanoma) | growth (M14 melanoma)
COc1ccc(C(=O)Nc2ncc(Cc3ccc(Cl)cc3)s2)cc1 | 30.5% | 41.7% | 35.7% | 21.2% | 5.09% (active) | 41.4% | -16.3% (active) | 17.7% | 17.6 | -2.86% (active) | 12.6% | 7.71% (active) | 57.2% | 31.3 | 3.43% (active) | 44.8 | 1.3% (active) | -22.9% (active) | 46.8% | -29.4% (active)
COc1cc(-c2cc(-c3ccc(Nc4nc(Nc5ccc(Cl)cc5)nc(Nc5ccc(Cl)cc5)n4)cc3)no2)cc(OC)c1OC | 88.3% | 78% | 80.8% | 70.3% | 76.2% | 37.9% | 76.5% | 66.7% | 72.7 | 51.5% | 80.6% | 50.9% | 88.7% | 64.4 | 33.9% | 67.9 | 62.3% | 74.9% | 100% | 68.3%
COc1cc(C=Nc2oc(-c3ccccc3)c(-c3ccccc3)c2C#N)cc(CN2CCCC2)c1O | 94.8% | 93.7% | 103% | 94% | 102% | 85.6% | 85.8% | 94.4% | 99.3 | 114% | 108% | 94.4% | 117% | 95.7 | 111% | 96.4 | 98.5% | 95.1% | 107% | 100%
CS(=O)(=O)Nc1cc(-c2ccc3ncnc(Nc4ccc5c(cnn5Cc5ccccc5F)c4)c3c2)cnc1Cl | 41.8% | 66.7% | 62% | 40.3% | 59.4% | -21.4% (active) | 34.3% | 71.3% | 53.1 | 59.4% | 51.9% | 57.3% | -7.51% (active) | 36.1 | 20.2% | 24.3 | 60.9% | 34.5% | 52.9% | 39.1%
Nc1c(C(=O)Nc2cccc3ncccc23)sc2nc3c(cc12)CN(Cc1ccccc1)CC3 | 67.7% | 77.2% | 83% | 73.1% | 84.3% | 74.1% | 55.8% | 90.3% | 88.1 | 112% | 93.9% | 34.8% | 76.2% | 75.3 | 80.8% | 84.6 | 67.5% | 88.7% | 69.2% | 90.1%
COc1ccc(-c2cc(C(=O)N3N=C(c4ccc(N)cc4)CC3c3ccc(Cl)cc3)c3cc(OC)ccc3n2)cc1 (stereo not given) | 67.6% | 89.1% | 90.9% | 66.6% | 105% | 59.2% | 44.9% | 86.5% | 19.2 | 96.3% | 83.7% | 14.6% | 62.1% | 85 | 78.9% | 68.4 | 66.7% | 15.4% | 77.2% | 5.95% (active)
Clc1ccc(-c2nc(C(Cl)Cl)nc3cc(-c4ccccc4)nn23)cc1 | -3.66% (active) | 84.6% | -50.5% (active) | 14.6% | -54.6% (active) | 49.4% | 22.6% | -12.7% (active) | 79.9 | -8.35% (active) | -2.59% (active) | 33.2% | 46.4% | 36.9 | -55% (active) | 41.7 | 14.3% | 44% | 52.5% | 24.2%
Cc1ccc2nc(-c3ccc(C(=O)N/N=C/c4ccc([N+](=O)[O-])cc4)cc3)[nH]c2c1 | 101% | 104% | 104% | 108% | 102% | 91.9% | 95.1% | 106% | 97.6 | 108% | 103% | 101% | 92.2% | 97.3 | 104% | 101 | 111% | 97.5% | 108% | 102%
Cc1cc(=O)oc2cc(Oc3nc(Br)cn4c(Br)cnc34)ccc12 | 63.9% | 53.6% | 76.8% | 51.7% | 73.9% | 37.2% | 54.8% | 77.8% | 29 | 113% | 75% | 93.6% | 46.9% | 29.6 | 44.2% | 56.6 | 99.9% | 47.2% | 89.1% | 82.8%
CC12OC(CC(O)C1O)n1c3ccccc3c3c4c(c5c6ccccc6n2c5c31)C(=O)N(CCN1CCCC1)C4=O (stereo not given) | 14.3% | 2.49% (active) | 28.5% | 2.4% (active) | -17.3% (active) | 34.1% | -0.973% (active) | 1.98% (active) | 14.5 | 14.4% | 3.68% (active) | 4.59% (active) | 13.2% | 56.9 | 21.1% | 29 | 2.23% (active) | 22.8% | 24.5% | 19%
CCCN(CCSSCCNc1nc(N(C)O)nc(N(C)O)n1)c1nc(N(C)O)nc(N(C)O)n1 | 84% | 82.6% | 44.5% | 24.5% | 28.4% | 58.3% | 65.1% | 48% | 70 | 24.2% | 54.4% | 157% | 62.1% | 66.6 | 72.9% | 42.1 | 48.7% | 62.8% | -2.3% (active) | 84.4%
CCCC(O)Cn1ncc(C(=O)OCC)c1NC(=O)NCc1cccc(C(F)(F)F)c1 (stereo not given) | 80.1% | 103% | 84.3% | 88.2% | 103% | 58.8% | 46.5% | 95% | 80.1 | 109% | 99.8% | 46.9% | 92% | 95.1 | 113% | 103 | 93.8% | 94.3% | 101% | 58.5%
CC(=O)c1ccc(-n2cc(CN3CCN(c4cc5c(cc4F)c(=O)c(C(=O)O)cn5C4CC4)CC3)nn2)cc1 | 83.5% | 69.6% | 89.2% | 78.7% | 91.2% | 79.9% | 89.2% | 89.8% | 87.9 | 110% | 104% | 101% | 94.9% | 97.1 | 72% | 85.3 | 95.9% | 92.6% | 96.7% | 90.1%
O=c1oc2c(cnc3ccccc32)cc1-c1cccc(Cl)c1 | 101% | 96.2% | 104% | 113% | 106% | 81.7% | 101% | 104% | 106 | 118% | 108% | 89% | 103% | 97.6 | 112% | 98.8 | 101% | 95.2% | 101% | 112%
O=C(c1c[nH]c2ccccc12)c1n[nH]c(=S)n1-c1ccc([N+](=O)[O-])cc1 | 91.8% | 77.8% | 94.7% | 87.4% | 95.7% | 80.3% | 84.7% | 81% | 115 | 96.8% | 109% | 83.3% | 106% | 91.3 | 102% | 95.4 | 104% | 94.1% | 99% | 95.9%
